Source: PubChem
EPAC1 agonist: validation of human EPAC1 agonists; Potency, µM, hits mostly activators; hit rate 1% among 16,000; EPAC1 Rap1b BODIPY-GDP exchange, fluorescence; O95398; further: nearly all actives have a fitted effect of over 70% in size
Target sequence (O95398 whole entry, looked up): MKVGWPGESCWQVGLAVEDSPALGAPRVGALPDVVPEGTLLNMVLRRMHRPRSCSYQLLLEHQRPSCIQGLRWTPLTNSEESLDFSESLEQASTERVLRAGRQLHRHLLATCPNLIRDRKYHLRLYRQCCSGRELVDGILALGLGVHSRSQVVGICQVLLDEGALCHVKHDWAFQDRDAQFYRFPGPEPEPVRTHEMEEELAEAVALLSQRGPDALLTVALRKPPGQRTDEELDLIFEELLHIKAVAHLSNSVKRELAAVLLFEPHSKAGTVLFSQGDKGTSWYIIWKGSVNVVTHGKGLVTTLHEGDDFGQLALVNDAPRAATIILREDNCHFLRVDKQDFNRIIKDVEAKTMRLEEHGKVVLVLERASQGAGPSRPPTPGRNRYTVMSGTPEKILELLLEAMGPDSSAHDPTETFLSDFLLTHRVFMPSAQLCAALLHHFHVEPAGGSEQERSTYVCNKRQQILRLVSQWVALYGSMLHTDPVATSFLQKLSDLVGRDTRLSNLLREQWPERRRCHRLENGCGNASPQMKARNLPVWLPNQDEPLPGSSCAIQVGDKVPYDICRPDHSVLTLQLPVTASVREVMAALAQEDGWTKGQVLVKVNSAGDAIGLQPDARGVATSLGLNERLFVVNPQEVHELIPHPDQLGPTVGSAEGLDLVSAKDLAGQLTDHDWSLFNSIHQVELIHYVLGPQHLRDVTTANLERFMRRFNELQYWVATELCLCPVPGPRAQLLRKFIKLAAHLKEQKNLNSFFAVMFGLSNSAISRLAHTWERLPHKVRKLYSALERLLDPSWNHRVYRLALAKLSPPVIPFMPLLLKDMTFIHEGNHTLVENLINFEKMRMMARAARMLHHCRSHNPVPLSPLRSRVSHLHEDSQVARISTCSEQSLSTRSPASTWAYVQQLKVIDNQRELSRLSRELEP
EPAC2 ant val: human EPAC2 antagonism, validation | Potency, µM (top dose mostly 112 µM), most hits filed as inhibitors | Q8WZA2 | EPAC2 Rap1B BODIPY-GDP exchange, fluorescence | hit rate 1.7% among 16,000; further: nearly all actives have a fitted effect of over 40% in size
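Normalized against a 6.5 mM cAMP agonist control, compounds were tested on 100 nM EPAC2 exchanging Rap1B-bound BODIPY-GDP (250 nM) for 50 uM GDP. Fluorescence drop (ex 480, em 540 nm) was tracked at room temperature over 30 min at 5-min intervals.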
Of the large screens only hits and unclear results are named; the others gave an inactive call; ! = a repeat was not active. The list is not random: actives were taken first. Their share in the collection is about 2.9%. The call rests on the fitted dose curve; in most records, active means well fitted curve in the direction sought with a large enough effect; inconclusive means small, poorly fitted or top-dose-only effect, or another doubt; inactive means no such curve, though single readings can be large; an effect the other way counts as inactive or inconclusive.

CN(Cc1ccco1)c1ncncc1-c1ccccc1Cl	EPAC1 agonist inconclusive
C[C@@H]1NC(=O)[C@@H](N)CNC(=O)[C@H](C2CCNC(N)=N2)NC(=O)/C(=C/NC(N)=O)NC(=O)[C@H](CNC(=O)C[C@@H](N)CCCN)NC1=O (some centres undefined)	none
CC[C@]1(O)C[C@H]2CN(CCC3=c4ccccc4=N[C]3[C@@](C(=O)OC)(c3cc4c(cc3OC)N(C)[C@H]3[C@@](O)(C(N)=O)[C@H](O)[C@]5(CC)C=CCN6CC[C@]43[C@@H]65)C2)C1	none
CC[N+](C)(C)c1ccc(/C=C/c2ccnc3ccccc23)cc1	EPAC2 ant val 45µM
CC(=O)OC1CC[C@]2(C)C(CC[C@@]3(C)C2C(=O)C=C2C4C(C)C(C)CC[C@@]4(C(=O)O)CCC23C)C1(C)C (some centres undefined)	none
Cc1ccn(CCC(=O)NCC2Cc3cc(Cl)cc(-c4ccc5[nH]ccc5c4)c3O2)n1 (centres undefined)	none
Cc1nc(C)c(CC(=O)N2CCOc3ccc(CN4CCN(c5ccccn5)CC4)cc3C2)s1	none
COC(=O)C1=C(C)NC(C)=C(C(=O)O[C@H]2CCN(Cc3ccccc3)C2)[C@H]1c1cccc([N+](=O)[O-])c1	EPAC1 agonist inconclusive
Nc1nc2c(nc(Br)n2[C@@H]2O[C@H]3COP(=O)(O)O[C@H]3[C@@H]2O)c(=O)[nH]1	none
Nc1cccc2c(N)cccc12	EPAC2 ant val inconclusive
CCOC(=O)C[C@H]1c2ccc(C(F)(F)F)cc2S(=O)(=O)N1c1cccc(OC)c1	EPAC2 ant val 45µM
COc1ccc2[nH]cc(CCNc3ccnc(-c4ccoc4)n3)c2c1	EPAC2 ant val 89.1µM
C[C@@H]1C[C@H]2[C@@H]3CCC4=CC(=O)C=C[C@]4(C)[C@@]3(F)[C@@H](O)C[C@]2(C)[C@@]1(O)C(=O)COC(=O)c1cccc(S(=O)(=O)O)c1	none
COc1ccc(C(=O)NCc2nc(-c3cccc(NC(=O)c4ccc(C)s4)c3)oc2C)cc1	none
COc1cc([C@@H]2c3cc4c(cc3C(O[C@@H]3O[C@@H]5COC(c6cccs6)O[C@H]5[C@H](O)[C@H]3O)C3COC(=O)[C@@H]32)OCO4)cc(OC)c1O (some centres undefined)	EPAC1 agonist inconclusive
Oc1ccc(Cl)cc1Cc1cc(Cl)ccc1O	EPAC1 agonist inconclusive, EPAC2 ant val 89µM!
Cc1oc(-c2ccccc2NC(=O)c2cccnc2)nc1CNC(=O)c1ccc(N(C)C)cc1	none
O=C(c1ccco1)N1CCC2(CC1)CN(c1cccc(-c3ccccc3)c1)C2	EPAC1 agonist 100µM, EPAC2 ant val inconclusive
O=C(Nc1cc(C(=O)Nc2ccc(S(=O)(=O)O)cc2S(=O)(=O)O)cc(C(=O)Nc2ccc(S(=O)(=O)O)cc2S(=O)(=O)O)c1)Nc1cc(C(=O)Nc2ccc(S(=O)(=O)O)cc2S(=O)(=O)O)cc(C(=O)Nc2ccc(S(=O)(=O)O)cc2S(=O)(=O)O)c1	EPAC1 agonist inconclusive
Cc1cc(C)c2c(C)ccnc2c1	none
CCCCN(CCC#N)c1ccc(/C=C/c2ccnc3ccccc23)cc1	EPAC1 agonist 100µM
CN(C)Cc1ccccc1-c1ccc2ncnc(N(C)Cc3ccco3)c2c1	none
CCOC(=O)C1=C(C)NC(C)=C(C(=O)OCC)C1c1c(F)c(F)c(F)c(F)c1F	EPAC2 ant val 35.5µM
COc1ccc(CNc2ccnc(-c3ccc4c(c3)OCO4)n2)c(OC)c1	none
CCC(=O)OCC(=O)[C@@]1(OC(=O)CC)[C@H](C)C[C@H]2[C@@H]3CCC4=CC(=O)C=C[C@]4(C)[C@@]3(F)[C@@H](O)C[C@@]21C	EPAC2 ant val inconclusive
C[C@@H]1C[C@H]2C3C[C@H](F)C4=CC(=O)C=CC4(C)[C@@]3(F)[C@@H](O)CC2(C)[C@@]1(O)C(=O)COC(=O)C(C)(C)C (some centres undefined)	none
CCOc1nc2cccc(C(=O)OC(C)OC(=O)OC3CCCCC3)c2n1Cc1ccc(-c2ccccc2-c2nn[nH]n2)cc1 (centres undefined)	EPAC1 agonist inconclusive, EPAC2 ant val 56µM
CC(=O)N1CCC[C@H]1C(=O)NCC1Cc2cc(-c3cccc(OC(F)(F)F)c3)ccc2O1 (some centres undefined)	EPAC2 ant val 70.8µM
CCCC(=O)NCCc1c2n(c3ccc(OC)cc13)CCCc1ccccc1-2	EPAC2 ant val 14µM
O=S1(=O)CCOC[C@H](CC2CCCCC2)N1Cc1cccc(C(F)(F)F)c1	EPAC2 ant val 18µM
CCOC(=O)N1CCN(Cc2ccc3c(c2)CN(C(=O)c2sc(C)nc2C)CCO3)CC1	none
Cc1cc(/C=C/c2ccnc3ccccc23)ccc1N(C)C	EPAC1 agonist 100µM
CC(=O)O[C@@H]1CC2CCC1(C)C2(C)C (some centres undefined)	none
COc1cc(O)c2c(=O)cc(C)oc2c1CC=C(C)C	EPAC1 agonist inconclusive, EPAC2 ant val 32µM
C/C=C1\NC(=O)[C@H]2CSSCC/C=C/[C@H](CC(=O)N[C@H](C(C)C)C(=O)N2)OC(=O)C(C(C)C)NC1=O (some centres undefined)	none
COc1ccc2[nH]c(-c3ccccc3)c(CCNC(C)=O)c2c1	EPAC2 ant val inconclusive
CC1=C[C@H](O)CC(C)(C)[C@H]1/C=C/C(C)=C/C=C/C(C)=C/C=C/C=C(C)/C=C/C=C(C)/C=C/C1=C(C)C[C@@H](O)CC1(C)C	none
N[C@H](C(=O)O)C(O)C(O)C(O)CO (some centres undefined)	EPAC1 agonist 112µM
CCCC(=O)O[C@]1(C(=O)COC(=O)CC)[C@@H](C)C[C@H]2[C@@H]3CCC4=CC(=O)C=C[C@]4(C)[C@@]3(F)[C@@H](O)C[C@@]21C	none
CC1(C)[C@@H](O)CC[C@]2(C)C3C(=O)C=C4C5C[C@@](C)(C(=O)O)CC[C@]5(C)CC[C@@]4(C)[C@]3(C)CC[C@@H]12 (some centres undefined)	EPAC2 ant val 4µM
CN[C@@H]1[C@@H](O)[C@@H](O[C@@H]2[C@@H](O)[C@H](O[C@H]3O[C@H](CN)[C@@H](O)[C@H](O)[C@H]3O)[C@@H](N)C[C@H]2NC(=O)C(O)CN)OC[C@]1(C)O (some centres undefined)	none
CC(C)CCC[C@@H](C)[C@H]1CC(=O)C2=C3CC[C@H]4C[C@@H](O)CC[C@]4(C)[C@H]3CC[C@@]21C	none
CC(CCc1ccc(O)cc1)N1CCOc2c(O)cc(-c3nc4ccccc4s3)cc2C1 (centres undefined)	none
Cc1ccc2ccccc2n1	none
Cc1cc(C)c2nccc(/C=C/c3ccc(N(C)C)cc3)c2c1	EPAC1 agonist 100µM
CC(=O)Nc1ccc(SC[C@H](C)CN2CC[C@H](C(C)(C)C)CCC2=O)cc1	EPAC2 ant val 56µM
Cc1ccc(SC[C@H](C)CN2CC[C@H](C)CCC2=O)cc1	EPAC2 ant val inconclusive
CN(C)c1ccc(/C=C/c2ccnc3ccccc23)cc1Cl	EPAC2 ant val inconclusive
C[C@@H]1CCN(C(=O)[C@H](CCCN=C(N)N)NS(=O)(=O)c2cccc3c2NC[C@H](C)C3)[C@@H](C(=O)O)C1	none
CN1CCC(=C2c3ccccc3CCc3cccnc32)CC1	none
CCCCOCCOCCOCc1cc2c(cc1CCC)OCO2	EPAC2 ant val 50µM!
O=C1NC(=O)[C@H]2[C@@H]1[C@@H]1C=C[C@H]2C1	none
CCC(C)(C)C(=O)O[C@@H]1C[C@@H](C)C=C2C=C[C@H](C)[C@H](CC[C@@H]3C[C@@H](O)CC(=O)O3)[C@H]21	EPAC2 ant val 50µM
CON=C1C[C@]2(C[C@@H]3C[C@@H](C/C=C(\C)C[C@@H](C)/C=C/C=C4\CO[C@@H]5[C@H](O)C(C)=C[C@@H](C(=O)O3)[C@]45O)O2)O[C@H](/C(C)=C/C(C)C)[C@H]1C	EPAC2 ant val inconclusive
